# Data published in PMC12864922, “TDP-43 directly inhibits mRNA accumulation in neurites through modulation of mRNA stability”.
# Over roughly 9,900 sequences, “r (bound/input frequency ratio)” has its median near 0.7; the highest 2% begin near 6.5. The sample as a whole holds a higher share of the highest values than the screen did.
# B1: ENSMUSG00000029636.202|Wasf3|244:248 (ssRNA)
# RNA: GGGAGUUCUACAGUCCGACGAUCGCUUCGAUAUCCGCAUGCUAACCAAAUGGCGAUUCCAUAGUCCUGGCUGAGGCAGGGGCUCAAAGUCCAGUGUCUGCUUUGCAAUUCUGGAAGGACAGCUGCUUAUUUAAAUAAGUCUGUGAUAUCCGCAGGCUUGGGUUACAGGGAGGACCUUGCAGAGGGACCAGGACACUGCCUUCCCUUAGGUGCAUUAUUUACGUGGCCUGCAGCUCUUAAUAUCUCUCACUGUUUAUGAAAAGAAAGAUUCAGAUCCGGGGUGACAUACACACAGUUGACAGGGCUCUUGCGGUCGCACUAGUGUGGAAUUCUCGGGUGUCAAGG
# B2: ENSMUSG00000061578.835|Ksr2|29:33;71:75;146:150 (ssRNA)
# RNA: GGGAGUUCUACAGUCCGACGAUCGCUUCGAUAUCCGCAUGCUAAAGGGCUCAGUCCAUAGCUGCCUGACUCACACAUUCUAGGCCUUUCUUGAGGCAAGUGUUCAUCAUGAUACACACAGGGUGAGGAGGAGUUUCUUCAUGGCAAACAGGAAGCAAAGAGCAAUACAGGAAAAGGUCAGGGGUGAGAACACACAUUGCCACUUCCUCCAGCUAGGACCUUUGAGCAUCACAUUGUGAAGCCAUCCAGGGACUUGGGGGUUAGGUCAGAGGUAUCAAUACAUCUCCGGAAACAUCGUCACAGACUCUUGCGGUCGCACUAGUGUGGAAUUCUCGGGUGUCAAGG
# B3: ENSMUSG00000004113.468|Cacna1b (ssRNA)
# RNA: GGGAGUUCUACAGUCCGACGAUCGCUUCGAUAUCCGCAUGCUAGCAAAAAUUUAUAUUUAACAGUGUUGAGAGAGAGAGAGAGAGAGCGAGAGAGAGAGAGAUCCAGUCAUGCAACACAAAUGGGAUCUACUUUUAAACAACAGUCCUUUGACUAGUUUGCUGCCUGAAUAAUAUUUACAAACUAAACUUUGGAUUCUGCUCUUGUUUCUACAAUGAUUUUUUGUAUAAAGCAAAGUCCUUGGAUUAAAUAAAAACAACCCAAAAAAAAAAUCAAAAUCAAAACCCAGGAUGCAACUGGGUGACUCUUGCGGUCGCACUAGUGUGGAAUUCUCGGGUGUCAAGG
# B4: ENSMUSG00000058297.109|Spock2|57:62 (ssRNA)
# RNA: GGGAGUUCUACAGUCCGACGAUCGCUUCGAUAUCCGCAUGCUAUGUACACACAGCAAGGCUUACUAUCCGUCUCCUGACAUCCGAAGAGCUCGUCGCAGCACACACUAAUGGCCCUUGGGCUGCACGUGGUUAAGCAUAGCUGUCUCUGUGGCCCAACACAAAGAGGUAAACUUACUUAAAACACAGGGGUUUUGUUGCUGUUUGUUUUUUGUUAGUUUGUUUGUUGAUAAUUGGAUUGAGGAGUUAAUCCUCUGUCACAAUGUCAAAAGCAUGGACAUCCCUGAUAGAUUAUCUCUCAACCUCUCUUGCGGUCGCACUAGUGUGGAAUUCUCGGGUGUCAAGG
# B5: ENSMUSG00000028439.270|Fam219a|220:224 (ssRNA)
# RNA: GGGAGUUCUACAGUCCGACGAUCGCUUCGAUAUCCGCAUGCUAAGCUGAGGCUGUAGCUCAGUGAGAUGGUGGCUCUCCCAUGGCUGAAGACAAGUGCAAGCAGAGAGAGCCUCAGGCUGCUGGGCCUCGGACCCACGAGCCUCCUCUCACUGAGCCAGUGCGGCCAGAGUGUCUCUCCUUCAGGCGCCCCACAUGCCAGCAUUUCCACCCUCUGGAUUCUCCUCACAUGUCACUCUCCAGGUGCCGGGGCCUAGAGUGGGCCACACAGAAGGAGGAGUGGGGCUGUUGGCUUAGGAAGGGAACUCUUGCGGUCGCACUAGUGUGGAAUUCUCGGGUGUCAAGG
# B6: ENSMUSG00000061578.426|Ksr2 (ssRNA)
# RNA: GGGAGUUCUACAGUCCGACGAUCGCUUCGAUAUCCGCAUGCUAGACCACUGACCCGUCCAGACCCUCGCUUCUUACAAUGCCUCUUCUUCUGCCAGACCAGCCACCUGCCCCACUAACACCAAAUGGCUUCUGUCCCUGCUUCACGUUGCAAAUCCUUCAAGACAGAAGUUUCAGAGGGGAUAGUUCCUUCUAACCUUGUACUGGGACAUCAUCUAUGUCCCCAUCCCCAGAGCUGAAUUAGAGACACCAAGUAGCCUCUUGGGUUGUUUUGUGGGGUGUUCCCCUUGCUGGUCAAAGGAGUGCUCUUGCGGUCGCACUAGUGUGGAAUUCUCGGGUGUCAAGG
# B7: ENSMUSG00000058297.310|Spock2 (ssRNA)
# RNA: GGGAGUUCUACAGUCCGACGAUCGCUUCGAUAUCCGCAUGCUAGCAGCUAGCUACUGGGGACCUUGUGCUGAGGCUUCCAGGACAAAGCCCCAGUCUGGCUCUCCCCCAGCCUCUCAGGGGCACUGGCUGGUCACAUCCACUGAGUAUUGAUCGGUUGGACUUUAGGGAAGAGCCUCCUCCUUCCCAUUCCUUUCUGCCACCCUGGAAUGGCCACCUUAAUCGUCAUCUCCUCGGGGGGAAUACGGAAAUGUCACCAAGCUCCAUAAAGUGCUUCUCAUUCCACGACACAGUUCUGACUCUCCCUCUUGCGGUCGCACUAGUGUGGAAUUCUCGGGUGUCAAGG
# B8: ENSMUSG00000090935.19|Synj2bp (ssRNA)
# RNA: GGGAGUUCUACAGUCCGACGAUCGCUUCGAUAUCCGCAUGCUAAUUAUUUAGUCACGGAGGAAGAGAUCAACCUGACGAGAGGACCUUCGGGUAAAUGGCCAAGAUCUGAAGAACCUGCUGCACCAAGAUGCUGUAGACCUCUUCCGUAAUGCGGGAUGUGCUGUGUCCCUGAGAGUACAGCACAGGUUACCAGUGCAGAAUGGACCUAUAGUACAUCGAGGUGAAGGAGAGCCAAGUGGAGUUCCUGUAGCUAUGGUGCUGCUACCAGUGUUUGCCCUCACCAUGGUAGCAGUUUGGGCCUUCUCUUGCGGUCGCACUAGUGUGGAAUUCUCGGGUGUCAAGG
# B9: ENSMUSG00000061578.1360|Ksr2|254:258 (ssRNA)
# RNA: GGGAGUUCUACAGUCCGACGAUCGCUUCGAUAUCCGCAUGCUAAGGCAAGCAACCUUGCCAAGGCAGGCCAGACAGGACAGCCCAGCUUCCCACUCCAGACAUGUUGUUCUUACAUCUCUGACCCAGUGAUCUUUCUAGGGGUCUGUCACAUGUCCCAACAGGUGGACAGCUCUCCAAGUCACCAACCUGAGGAAAAUAUCCCUCCUUGUAAAAAGGCUUUCUCUUUGUAAAUGAUUCUGUUGCCUUUUUCUAAACACAAAGUAUAUAUACCUAUAAAUGCUAUAUAUAUUAUAUAACACAAUCUCUUGCGGUCGCACUAGUGUGGAAUUCUCGGGUGUCAAGG
# Target: TDP-43 (Homo sapiens, UniProt Q13148 1-414)
# Sequence (Q13148 whole entry): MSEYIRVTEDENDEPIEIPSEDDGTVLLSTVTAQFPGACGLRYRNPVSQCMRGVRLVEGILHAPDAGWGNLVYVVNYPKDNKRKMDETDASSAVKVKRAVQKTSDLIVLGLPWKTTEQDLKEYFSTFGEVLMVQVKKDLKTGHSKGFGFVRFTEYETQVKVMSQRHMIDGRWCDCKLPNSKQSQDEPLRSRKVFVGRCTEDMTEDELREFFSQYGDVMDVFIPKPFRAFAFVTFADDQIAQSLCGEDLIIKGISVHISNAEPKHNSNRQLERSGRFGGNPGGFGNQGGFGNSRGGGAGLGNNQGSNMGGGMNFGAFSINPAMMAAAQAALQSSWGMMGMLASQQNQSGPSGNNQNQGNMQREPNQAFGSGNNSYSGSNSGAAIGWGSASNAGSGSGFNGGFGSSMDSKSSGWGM
# Assay: RNA Bind-n-Seq with designed 260-mer pool; 25 mM Tris-HCl, 150 mM KCl, 3 mM MgCl2, BSA (printed 500 mg/mL), 20 units/mL SUPERase IN; pH not stated; 500 nM RNA pool, 1 h, 4 C; TDP-43 5, 50, 500 nM; high values mean tight binding
# Details: protein: recombinant; tags: SBP (GST cleaved off with PreScission; pGEX-GST-SBP)
# Summary of the method: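 Binding (R) is the ratio of each oligo's mapped-read-normalized abundance in the bound fraction to its abundance in the input. To obtain it, SBP-tagged recombinant TDP-43 (5, 50 or 500 nM) on streptavidin beads was incubated with 500 nM of an in vitro-transcribed 260-nt 3′ UTR oligo pool for 1 h at 4 °C in 25 mM Tris-HCl, 150 mM KCl, 3 mM MgCl2, BSA and SUPERase IN. The RNA retained after washing was released with biotin, then reverse transcribed, amplified by PCR and sequenced.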
row,Binder,binding signal
1,B1,0.996 R (bound/input frequency ratio)
2,B2,0.305 R (bound/input frequency ratio)
3,B3,0.308 R (bound/input frequency ratio)
4,B4,1.85 R (bound/input frequency ratio)
5,B5,1.33 R (bound/input frequency ratio)
6,B6,1.01 R (bound/input frequency ratio)
7,B7,0.874 R (bound/input frequency ratio)
8,B8,0.919 R (bound/input frequency ratio)
9,B9,0.201 R (bound/input frequency ratio)
